Data on 15 molecules can be found in PubChem BioAssay (Tox21).

Where “and” joins values, the source holds several entries; their conditions need not be identical. Identical values can stand only once. Results filed as inconclusive are left out. A structure can be active in one record and inactive in another. Calls of active or inactive are those of the source. Unless noted, calls come from the whole dose curve; as a rule, active = well fitted curve in the direction sought with a large enough effect in the repeat runs; inconclusive = weak or mixed curves; inactive = no such curve, though single readings can be large; an effect the other way counts as inactive or inconclusive.

Assay [1] in a line: qHTS assay to identify small molecule agonists of the vitamin D receptor (VDR) signaling pathway - cell viability counter screen (AID 743224). Note: nearly all actives have a fitted effect of over 50% in size. Note: potency is the fitted concentration of half-maximal effect. An outline of the steps: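 VDR-bla cell line, quantitative HTS format; 16 h compound incubation (37C, 5% CO2); ATP-based CellTiter-Glo luminescence measured in the reporter assay wells.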
Assay [2] is described as follows: qHTS assay to identify small molecule antagonists of the vitamin D receptor (VDR) signaling pathway - cell viability counter screen (AID 743225). Note: nearly all actives have a fitted effect of over 50% in size. Note: potency is the fitted concentration of half-maximal effect. In short, it runs like this: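 HEK293T VDR-bla; cpd + 1a,25-(OH)2D3 3 nM final, 16 h 37C/5% CO2; B/G FRET substrate 2 h RT; then CellTiter-Glo 30 min RT, luminescence.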
Assay [3] is described as follows: qHTS assay to identify small molecule agonists of the NFkB signaling pathway - cell viability counter screen (AID 1159515; calls by dose curve; note: nearly all actives have a fitted effect of over 55% in size; note: potency is the fitted concentration of half-maximal effect). An outline of the steps: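 Viability in NFkB-bla ME-180 cells was measured by CellTiter-Glo luminescence, 30 min room temperature, in wells already treated 5 hr with compounds and read for reporter FRET.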
Assay [4] is described as follows: qHTS assay to identify small molecule agonists of the endoplasmic reticulum stress response signaling pathway - cell viability counter screen (AID 1159517; calls by dose curve; note: nearly all actives have a fitted effect of over 50% in size; note: potency is the fitted concentration of half-maximal effect). In short, it runs like this:
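Luminescence readout: CellTiter-Glo, 30 min RT, same wells as the ESRE-bla reporter read. HeLa ESRE-bla, 1,500 cells/well, o/n 37 C; cpd 5 hr 37 C/5% CO2.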

Assay [5] in a line: qHTS assay to identify small molecule antagonists of the retinoid-related orphan receptor gamma (ROR-gamma) signaling pathway - cell viability counter screen (AID 1159520). Note: nearly all actives have a fitted effect of over 50% in size. Note: potency is the fitted concentration of half-maximal effect. In short, it runs like this:
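Tet-on ROR gamma CHO cells (1,000/well) were plated 4 hr, given compounds in DMSO for 2 hr at 37 C, then induced with 1 uM final doxycycline for 16 hr. Viability was read as ATP by CellTiter-Glo luminescence after 30 min.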

The target in assay [6] is Nuclear receptor ROR-gamma (Homo sapiens) (UniProt P51449). Briefly: qHTS assay to identify small molecule antagonists of the retinoid-related orphan receptor gamma (ROR-gamma) signaling pathway (AID 1159521; note: nearly all actives have a fitted effect of over 50% in size; note: potency is the fitted concentration of half-maximal effect). In short, it runs like this:
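Cells were plated, rested 4 h at 37 C, exposed to compounds for 2 h, then given 1 uM final doxycycline hyclate to induce RORγ expression. After 16 h, ONE-Glo luminescence from the ROR response element reporter was measured.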

Assay [7] in a line: qHTS assay to identify small molecule agonists of the AP-1 signaling pathway - cell viability counter screen (AID 1159525; calls by dose curve; note: nearly all actives have a fitted effect of over 55% in size; note: potency is the fitted concentration of half-maximal effect). In short, it runs like this: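 ME-180 AP-1-bla, 2500 cells/well, Opti-MEM + 0.5% dialyzed FBS; overnight 37 °C; cpd 15-pt titration, 5 h 37 °C; CellTiter-Glo 30 min RT; luminescence read; normalised to TOAB and DMSO controls.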
Assay [8] in a line: qHTS assay to identify small molecule agonists of the AP-1 signaling pathway (AID 1159526; calls by dose curve; note: % is set by controls: 0 for no effect and ±100 for the full control effect).
The nature of assay [9]: qHTS assay to identify small molecule agonists of the RXR signaling pathway - cell viability counter screen (AID 1159529). Note: nearly all actives have a fitted effect of over 50% in size. Note: potency is the fitted concentration of half-maximal effect. An outline of the steps:
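Steps: seed RXR-alpha-UAS-bla HEK 293T cells in assay medium containing 2% charcoal-stripped FBS; incubate 5 hr; add compounds in DMSO; incubate 16 hr at 37 C; after the bla read, add CellTiter-Glo and read luminescence at 30 min.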

A short description of assay [10]: qHTS assay to identify small molecule antagonists of the retinoid acid receptor (RAR) signaling pathway - cell viability counter screen (AID 1159551). Note: nearly all actives have a fitted effect of over 35% in size. Note: potency is the fitted concentration of half-maximal effect. An outline of the steps: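 Following overnight attachment, C3RL4 reporter cells received DMSO-dissolved compounds and then retinol (1 uM final). Six hours later at 37 C, ATP content was measured by CellTiter-Glo luminescence.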

Assay [11] can be described thus: qHTS assay to identify small molecule agonists of the endoplasmic reticulum stress response signaling pathway (AID 1159516; active = well fitted activation curve with a large enough effect in the signal ratio in the repeat runs, not every such curve was filed as active; the % refers to the signal ratio; note: % is set by controls: 0 for no effect and ±100 for the full control effect). An outline of the steps: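 ER stress element reporter (bla) in HeLa. 1,500 cells/well, overnight attachment; 5 hr compound; 2 hr RT substrate; dual-emission fluorescence.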
Assay [12] addresses Retinoic acid receptor RXR-alpha (Homo sapiens) (UniProt P19793). Briefly: qHTS assay to identify small molecule agonists of the RXR signaling pathway (AID 1159527; calls by dose curve; note: % is set by controls: 0 for no effect and ±100 for the full control effect; nearly all actives have a fitted effect of over 35% in size). In short, it runs like this:
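Cells plated at 2,000/well, rested 5 hr at 37 C, pin-dosed with DMSO compound solutions, incubated 16 hr, then loaded with B/G FRET substrate for 2 hr at RT before dual-emission fluorescence reading.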

Assay [13] is described as follows: qHTS assay to identify small molecule agonists of the retinoic acid receptor (RAR) signaling pathway (AID 1159553). Note: % is set by controls: 0 for no effect and ±100 for the full control effect. An outline of the steps: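 Cell line C3RL4, RARE luciferase reporter. Treatment: compounds in DMSO, 6 hr, 37 C, 5% CO2, after overnight plating. Detection: luminescence, 30 min RT after reagent.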
A short description of assay [14]: qHTS assay to identify small molecule antagonists of the retinoic acid receptor (RAR) signaling pathway (AID 1159552; note: nearly all actives have a fitted effect of over 50% in size; note: potency is the fitted concentration of half-maximal effect). An outline of the steps:
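Retinol at 1 uM final stimulated RARE-luciferase expression in C3RL4 cells exposed to test compounds for 6 hr at 37 C. Reduced luminescence, read 30 min after detection reagent, indicated pathway antagonism.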

Chain of Retinoic acid receptor RXR-alpha (Homo sapiens) (P19793 whole entry, looked up): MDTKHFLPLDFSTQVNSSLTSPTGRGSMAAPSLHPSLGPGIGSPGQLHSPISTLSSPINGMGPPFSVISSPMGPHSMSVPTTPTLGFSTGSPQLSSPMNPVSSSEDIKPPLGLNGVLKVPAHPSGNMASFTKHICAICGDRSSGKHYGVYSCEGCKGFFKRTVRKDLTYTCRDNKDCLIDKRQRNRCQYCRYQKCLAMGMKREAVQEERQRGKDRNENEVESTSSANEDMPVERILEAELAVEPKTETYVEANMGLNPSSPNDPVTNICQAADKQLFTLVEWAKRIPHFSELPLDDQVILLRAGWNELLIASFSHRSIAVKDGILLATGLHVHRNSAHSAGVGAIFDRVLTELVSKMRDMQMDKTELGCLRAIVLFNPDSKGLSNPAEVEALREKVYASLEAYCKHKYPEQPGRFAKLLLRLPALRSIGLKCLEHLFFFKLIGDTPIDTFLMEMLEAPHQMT

For the molecule `Nc1ccc(-c2ccc(N)c(Cl)c2)cc1Cl`, the Potency entry in assay [1], in assay [2], in assay [3], in assay [4], in assay [7] and in assay [8] was “inactive” throughout. The Potency result in [9] and in [10] was “inactive” in each case. The Potency result in assay [5] was “inactive and 48.6 µM (active)”; in assay [6], 68.6 µM (active).
Turning to `Cc1cc(Cl)ccc1OCC(=O)O`, the Potency entry in assay [1], in [2], in [3], in assay [4], in [5] and in [6] was “inactive” each time. The Potency entry in assay [7], in [8], in assay [9] and in [10] was “inactive” each time. The molecule was called inactive in assay [11].
Regarding `CCCCCCCCCCCCCC[P+](CCCCCC)(CCCCCC)CCCCCC`, the Potency is 9.82 µM (active) and 5.54 µM (active) in [1]; 19.6 µM (active) and 17.5 µM (active) in assay [2]; 19.6 µM (active) and 24.7 µM (active) and inactive in [3]; 31 µM (active) and 27.8 µM (active) and inactive in assay [4]; 9.73 µM (active) and 19.5 µM (active) in [5]; 11 µM (active) and 19.7 µM (active) and inactive in assay [7]. Also, the Potency in assay [9] was 8.75 µM (active) and 15.6 µM (active); in [10] it was 27.4 µM (active) and 27.5 µM (active) and inactive. Besides, the call in assay [11] was inactive. Besides, the Potency entry in assay [8] was “inactive”.
For `O=C(O)COc1ccc(Cl)cc1Cl`, the Potency result in [1], in assay [2], in assay [3], in [4], in assay [5] and in assay [7] was “inactive” throughout. For the same molecule, the Potency result in assay [8], in [12], in [9] and in [10] was “inactive” in each case. Moreover, the outcome in assay [11] was inactive.
With `O=C(O)c1ccccc1O`, the Potency result in assay [1], in [2], in assay [3], in assay [4], in assay [5] and in [7] was “inactive” in each case. Also, the Potency entry in assay [8], in [9], in assay [10] and in [13] was “inactive” in each case. For the same molecule, the call in [11] was inactive.
On to `CC(=O)O`, for which the Potency result in assay [1], in [2], in assay [3], in [4], in assay [5] and in [7] was “inactive” throughout. Also, the Potency entry in assay [8], in assay [9] and in assay [10] was “inactive” throughout. Further, in [11], the call was inactive.
Turning to `CCC[N+]1(C)CCCCC1`, the Potency result in [1], in [2], in assay [3], in assay [4], in [5] and in assay [6] was “inactive” each time. In addition, the Potency entry in [7], in assay [8], in assay [9] and in [10] was “inactive” throughout. For the same molecule, the molecule was classed as inactive in assay [11].
Turning to `N#CS`, the Potency entry in assay [1], in assay [2], in assay [3], in assay [4], in assay [5] and in assay [7] was “inactive” each time. Moreover, the Potency entry in assay [8], in assay [12], in [9] and in assay [10] was “inactive” throughout. The result in assay [11] was inactive.
For the molecule `CC(=O)[O][Hg][c]1ccccc1`, the Potency in assay [1] was 686 nM (active) and 871 nM (active) and 422 nM (active); in assay [2], 1.37 µM (active) and 2.19 µM (active) and 2.39 µM (active); in [3], 485 nM (active) and 549 nM (active) and 1.34 µM (active); in assay [4], 485 nM (active) and 692 nM (active) and 2.13 µM (active); in assay [5], 304 nM (active) and 969 nM (active) and 422 nM (active); in assay [6], 429 nM (active) and 545 nM (active) and 750 nM (active). The Potency in assay [7] is 1.37 µM (active) and 2.45 µM (active) and 4.25 µM (active); in [9] it was 1.72 µM (active) and 1.95 µM (active) and 2.39 µM (active); in assay [10], 5.4 µM (active) and 13.7 µM (active) and 16.8 µM (active); in assay [14], 1.92 µM (active) and 1.54 µM (active) and 2.11 µM (active).
For the molecule `O=C(O)C(Cl)Cl`, the Potency entry in [1], in assay [2], in assay [3], in assay [4], in assay [5] and in assay [6] was “inactive” throughout. For the same molecule, the Potency entry in assay [7], in [8], in [9] and in [10] was “inactive” throughout. In addition, the outcome in assay [11] was inactive.
Consider `CN(C)[C@@H]1C(=O)C(C(N)=O)=C(O)[C@@]2(O)C(=O)C3=C(O)c4c(O)cccc4[C@@](C)(O)[C@H]3[C@H](O)[C@@H]12`, for which the Potency result in assay [1], in assay [2], in [3], in assay [4], in assay [5] and in assay [7] was “inactive” in each case. Moreover, the Potency entry in assay [8], in assay [12], in assay [9] and in [10] was “inactive” each time. In [11], the call was inactive.
For the molecule `CNC`, the Potency entry in [1], in assay [2], in assay [3], in [4], in assay [5] and in assay [6] was “inactive” each time. For the same molecule, the Potency result in assay [7], in assay [8], in [9] and in assay [10] was “inactive” in each case. Also, in assay [11], the molecule was called inactive.
For `CCCCCCCCn1cc[n+](C)c1`, the Potency result in assay [3], in assay [4], in assay [5], in assay [7], in assay [8] and in assay [9] was “inactive” in each case. For the same molecule, the Potency entry in assay [10], in assay [14] and in [13] was “inactive” in each case. The result in assay [11] was inactive.
In the case of `CCCCn1cc[n+](C)c1C`, the Potency entry in assay [1], in assay [2], in assay [3], in [4], in [5] and in assay [7] was “inactive” each time. Moreover, the Potency entry in assay [8], in assay [9] and in assay [10] was “inactive” in each case. The call in [11] was inactive.
Regarding `CCCCCCCCCCn1cc[n+](C)c1`, the Potency result in [3], in assay [5], in assay [7], in assay [8], in [9] and in [10] was “inactive” throughout. Besides, in assay [6], the Potency is 7.73 µM (active) [middle of 5 runs].
